Sampled rows, rich in hits. Any-hit rate of the full collection: about 3.2%.
TROY signal inh: TROY signaling inhibition; Q293 LMP1-TROYcd NF-kB luciferase reporter, 4 h; 0.98% of 360,000 active; inhibition, % at 10 µM;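 active means compounds whose plate-normalised and pattern-corrected inhibition of the luciferase reporter signal at the single screening dose is 50% or more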
TWEAK Fn14 block: blocks TWEAK-Fn14 interaction in a reporter cell assay | TWEAK-stimulated Fn14 reporter cells, luciferase luminescence, 8 h | inhibition, % at 10 µM | 2% of 360,000 active; in the data active means inhibition above about 50%
LMP1 NFkB inh: Epstein-Barr LMP1 NF-kappaB reporter inhibition | LMP1-induced NF-kappaB luciferase reporter cells, luminescence | inhibition, % at 12.5 µM | 0.69% of 350,000 active | AID 504558; in the data active means inhibition above about 41%; inconclusive means no clear call, values can overlap the other calls;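 further: 0% = neutral control wells and 100% = reference inhibitor control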
EWS-Fli block: EWS/Fli transcriptional activity inhibition | 0.67% of 350,000 active | A673 NR0B1-luciferase reporter, viability-normalised | inhibition, % at 12.6 µM;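 active means mean inhibition of at least 50% after viability correction, with every replicate also passing that limit; inconclusive means mean reaches 50% but only one of two replicates passes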;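 further: firefly luciferase signal divided by Alamar Blue viability fluorescence both relative to DMSO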
LGR2 antag: Drosophila LGR2 receptor signaling inhibition | HEK293 LGR2, CRE-luciferase, bursicon-stimulated, 4 h | inhibition, % at 9.99 µM | 0.35% of 380,000 active | AID 720647;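 active means drop in luminescence signal, shown as inhibition above about 50% in the replicate tests, limit read from the data, passing the limit was not always enough; inconclusive means probably only some replicates passing the limit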;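 further: agonist challenge used bursicon conditioned medium at about half maximal strength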
PAX8 inh HTS: PAX8 transcriptional activity inhibition; RMG-I TPO-luciferase reporter, SteadyGlo, 24 h; inhibition, % at 12.6 µM; 1.2% of 360,000 active; AID 652154;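 active means mean replicate inhibition at least 60% with every replicate also reaching 60%; inconclusive means only one of the two criteria is met; inactive means mean below 60% and not all replicates reaching 60%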;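 further: luciferase light reporting Pax8 driven TPO promoter activity; plate controls were median of neutral control wells for no effect and mitoxantrone controls for full effect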
The depositor's hits bear a star; ? = inconclusive; nt = not tested or not shown; ! = a repeat was not active.

SMILES	TROY signal inh	TWEAK Fn14 block	LMP1 NFkB inh	EWS-Fli block	LGR2 antag	PAX8 inh HTS
O=C(Nc1cccc(Oc2ccc(C(=O)O)c(C(=O)O)c2)c1)c1ccc(-c2ccccc2)cc1	-11	30	2	11	56*	24
COc1ccc(O)c(C(=O)CC(=O)c2ccc(F)cc2)c1	40	85*	29	nt	75*	nt
O=C1C=C(Nc2ccc(Cl)cc2)CC(c2ccco2)C1 (configuration not stated)	nt	56*	-11	nt	nt	nt
Cn1cccc1CC(=O)NNC(=S)Nc1ccccc1Cl	-12	8	58*	-3	-36	-25
COc1ccc(CCNC(=O)c2cc3c(=O)n4ccccc4nc3n(CCCN3CCOCC3)c2=N)cc1	-11	-3	-12	14	-4	-14
C[C@@H]1CCCCO[C@H](CN(C)CC2CC2)[C@H](C)CN([C@@H](C)CO)C(=O)c2cc(NC(=O)Nc3ccc(C(F)(F)F)cc3)ccc2O1	nt	nt	nt	76*	14	28
O=C(/C=C/c1ccc(O)cc1)c1ccc(NC2=C(N3CCCCC3)C(=O)c3ccccc3C2=O)cc1	5	53*	43*	-17	-36	nt
CCOC(=O)C1=C(O)/C(=C/c2ccc(CNC(=O)C(=O)Nc3ccc(C)cc3)o2)N=C1C	7	-6	77*	nt	-32	nt
CC(=O)NS(=O)(=O)c1ccc(NC(=O)COc2ccc(C(=O)c3ccccc3)cc2)cc1	12	12	-9	3	0	75*
O=C(c1ccccc1)N(C(=O)c1ccccc1)c1ncnc2c1C(c1ccccc1)c1c(ccc3ccccc13)O2 (configuration not stated)	10	47	-16	20	-1	72*
COc1ccc(-c2csc(Nc3cc(C)ccn3)n2)cc1OC	-24	9	-7	-32	-75	-16
COc1ccc(N(C(=O)c2snc(C(N)=O)c2N)C(C(=O)NC2CCCC2)c2cccs2)cc1OC (configuration not stated)	-19	10	-9	8	-12	12
COc1ccc(C)cc1NC(=O)CNC(c1ccccc1)c1ccc(C)cc1 (configuration not stated)	18	22	17	55*	-8	8
Nc1ccc(S(=O)(=O)Nc2cnc3c(Cl)cccc3n2)cc1	-2	-52	-97	-4	-27	80*
CC(=O)N1N=C(c2ccc(C(C)(C)C)cc2)OC1(C)C	17	-8	0	16	-15	70*
O=C1CNC[C@H]2[C@@H](c3ccc(C#CC4CCCC4)cc3)[C@H](CO)N12	nt	nt	nt	9	4	-2
N#Cc1cccc(-c2ccc([C@@H]3[C@H](CO)N4CCCCN(C(=O)Nc5cccc(F)c5)C[C@@H]34)cc2)c1	nt	nt	nt	26	96*	35
CN(N)c1ccc2c(C(F)(F)F)cc(C(F)(F)F)nc2n1	1	-34	-1	4	-22	-2
COc1ccc(CN(C)C[C@@H]2Oc3c(NS(=O)(=O)c4ccc(F)cc4)cccc3C(=O)N([C@@H](C)CO)C[C@H]2C)cc1	nt	nt	nt	-13	6	-7
O=C1O[C@H](c2ccccc2)[C@H](c2ccccc2)N2[C@H]1[C@@H](C(=O)N1CCCCCCC1)[C@]1(C(=O)Nc3ccc(C#CC4=CCCCC4)cc31)[C@H]2c1ccc(OCCO)cc1	nt	nt	nt	-7	nt	2
CN1CCN(C(=O)C[C@@H]2CC[C@H]3[C@@H](COC[C@H](O)CN3Cc3cccc(Cl)c3)O2)CC1	nt	nt	nt	-3	-12	-7
CCCN(C)C[C@H]1OCCCC[C@@H](C)Oc2ccc(NS(=O)(=O)c3ccc(OC)cc3)cc2C(=O)N([C@@H](C)CO)C[C@H]1C	nt	nt	nt	0	4	1
C[C@@H]1CN([C@@H](C)CO)C(=O)c2c(c3ccccc3n2C)-c2ccccc2CO[C@@H]1CN(C)Cc1cccc(C(F)(F)F)c1	nt	nt	nt	2	-9	56
Cc1onc(-c2ccccc2Cl)c1C(=O)Nc1ccc(CN2CCCC2)cc1	nt	33	-2	nt	nt	nt
Cc1ccc(CSc2nnc(SCC(=O)N/N=C/c3ccc(C(=O)O)cc3)s2)cc1	15	69*	-6	60*	67*	-14
Cn1c(COc2ccccc2O)[n+](C)c2ccccc21	-4	11	13	-5	-3	4

Compound activity from PubChem.
